Laboratory results published in the supplement of paper PMC10849652.
The full data set covers some 8,800 targets. This sample favours those with a hit. About 0.5% of all pairs of compound and target were hits. Values without a mark were called inactive.

What was measured:
Assay in all cases: log2 fold change, soluble protein after heating vs DMSO (PISA); higher = thermal stabilisation; K562 lysate, 10 uM; active = over 0.2 and 3.5 SD of the protein, either way, in both replicates (recomputed)
lapatinib = compound: CS(=O)(=O)CCNCc1ccc(-c2ccc3ncnc(Nc4ccc(OCc5cccc(F)c5)c(Cl)c4)c3c2)o1 [lapatinib]
Procedure, shortened: (§1)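 Quantification was by TMTpro 16plex LC-MS/MS with equalised channel sums, applied to the supernatant after 21,000xg for 90 min. Samples were crude K562 extract at 1 mg/mL protein in PBS pH 7.4 with 1 mM MgCl2, treated with 10 μM compound for 30 min, heated for 3 min across 48°C-58°C, pooled and brought to 0.5% NP-40 at 4°C. Values are log-two fold changes in thermal stability relative to solvent controls, from duplicates.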

pictilisib = compound: CS(=O)(=O)N1CCN(Cc2cc3nc(-c4cccc5[nH]ncc45)nc(N4CCOCC4)c3s2)CC1 [pictilisib]
Procedure, shortened: as §1

crizotinib = compound: C[C@@H](Oc1cc(-c2cnn(C3CCNCC3)c2)cnc1N)c1c(Cl)ccc(F)c1Cl [crizotinib]
Procedure, shortened: as §1

[1] = compound: C[C@H](C1=CC=C(C=C1)C(=O)NC2=C3C=CNC3=NC=C2)N
Procedure, shortened: as §1

duvelisib = compound: C[C@H](Nc1ncnc2nc[nH]c12)c1cc2cccc(Cl)c2c(=O)n1-c1ccccc1 [duvelisib]
Procedure, shortened: as §1

gandotinib = compound: Cc1cc(Nc2cc(CN3CCOCC3)c3nc(C)c(Cc4ccc(Cl)cc4F)n3n2)n[nH]1 [gandotinib]
Procedure, shortened: as §1

doramapimod = compound: Cc1ccc(-n2nc(C(C)(C)C)cc2NC(=O)Nc2ccc(OCCN3CCOCC3)c3ccccc23)cc1 [doramapimod]
Procedure, shortened: as §1

bafetinib = compound: Cc1ccc(NC(=O)c2ccc(CN3CC[C@H](N(C)C)C3)c(C(F)(F)F)c2)cc1Nc1nccc(-c2cncnc2)n1 [bafetinib]
Procedure, shortened: as §1

[2] = compound: Cc1cccc(CC(=O)N2CCc3c2ccc(-c2cn(C)c4ncnc(N)c24)c3F)n1
Procedure, shortened: as §1

nilotinib = compound: Cc1cn(-c2cc(NC(=O)c3ccc(C)c(Nc4nccc(-c5cccnc5)n4)c3)cc(C(F)(F)F)c2)cn1 [nilotinib]
Procedure, shortened: as §1

[3] = compound: Cc1nc(Nc2n[nH]c3c2CN(C(=O)N[C@H](CN(C)C)c2ccccc2)C3(C)C)c2sccc2n1
Procedure, shortened: as §1

dasatinib = compound: Cc1nc(Nc2ncc(C(=O)Nc3c(C)cccc3Cl)s2)cc(N2CCN(CCO)CC2)n1 [dasatinib]
Procedure, shortened: as §1

[4] = compound: Cc1ncc(-c2ccnc(Nc3ccc(S(C)(=O)=O)cc3)n2)n1C(C)C
Procedure, shortened: as §1

[5] = compound: Cn1cc(-c2ccc3c(c2)CCN3C(=O)Cc2cccc(C(F)(F)F)c2)c2c(N)ncnc21
Procedure, shortened: as §1

quisinostat = compound: Cn1cc(CNCC2CCN(c3ncc(C(=O)NO)cn3)CC2)c2ccccc21 [quisinostat]
Procedure, shortened: as §1

tipifarnib = compound: Cn1cncc1[C@@](N)(c1ccc(Cl)cc1)c1ccc2c(c1)c(-c1cccc(Cl)c1)cc(=O)n2C [tipifarnib]
Procedure, shortened: as §1

[6] = compound: NC(=O)Nc1cc(-c2cccc(F)c2)sc1C(=O)N[C@H]1CCCNC1
Procedure, shortened: as §1

[7] = compound: NC(=O)c1cnc(N[C@@H]2CCCC[C@@H]2N)nc1Nc1cccc(-n2nccn2)c1
Procedure, shortened: as §1

[8] = compound: NC1(c2ccc(-c3nc4ccn5c(=O)[nH]nc5c4cc3-c3ccccc3)cc2)CCC1
Procedure, shortened: as §1

tozasertib = compound: Cc1cc(Nc2cc(N3CCN(C)CC3)nc(Sc3ccc(NC(=O)C4CC4)cc3)n2)n[nH]1 [tozasertib]
Procedure, shortened: as §1

Sequence of UniProt O95260 (O95260 whole entry, looked up): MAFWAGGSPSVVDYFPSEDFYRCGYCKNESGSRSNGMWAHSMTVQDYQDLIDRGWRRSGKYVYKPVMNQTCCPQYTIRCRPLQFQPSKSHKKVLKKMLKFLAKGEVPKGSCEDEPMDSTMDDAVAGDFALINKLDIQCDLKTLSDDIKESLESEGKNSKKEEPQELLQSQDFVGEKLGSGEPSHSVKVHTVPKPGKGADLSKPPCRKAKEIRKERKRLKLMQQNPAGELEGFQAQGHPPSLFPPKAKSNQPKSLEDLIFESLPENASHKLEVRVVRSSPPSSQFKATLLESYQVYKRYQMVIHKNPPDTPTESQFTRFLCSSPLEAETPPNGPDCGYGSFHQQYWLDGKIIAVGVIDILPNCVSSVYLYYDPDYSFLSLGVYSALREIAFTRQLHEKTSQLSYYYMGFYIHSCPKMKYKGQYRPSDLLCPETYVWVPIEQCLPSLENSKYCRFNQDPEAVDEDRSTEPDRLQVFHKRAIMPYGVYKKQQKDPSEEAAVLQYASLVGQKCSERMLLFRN
Sequence of UniProt Q9BSU1 (Q9BSU1 whole entry, looked up): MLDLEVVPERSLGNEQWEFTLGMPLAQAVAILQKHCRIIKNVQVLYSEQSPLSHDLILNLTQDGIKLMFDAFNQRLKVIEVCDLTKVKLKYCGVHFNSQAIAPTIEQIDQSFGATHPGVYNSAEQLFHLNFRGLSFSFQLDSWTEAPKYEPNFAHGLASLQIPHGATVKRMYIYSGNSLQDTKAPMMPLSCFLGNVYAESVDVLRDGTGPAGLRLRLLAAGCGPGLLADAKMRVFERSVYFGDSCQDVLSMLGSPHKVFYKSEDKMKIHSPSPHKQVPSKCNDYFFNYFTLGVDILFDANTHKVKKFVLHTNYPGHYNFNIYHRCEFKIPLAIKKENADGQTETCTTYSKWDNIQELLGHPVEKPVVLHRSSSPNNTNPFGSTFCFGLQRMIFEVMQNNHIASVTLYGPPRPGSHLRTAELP
Sequence of UniProt Q06187 (Q06187 whole entry, looked up): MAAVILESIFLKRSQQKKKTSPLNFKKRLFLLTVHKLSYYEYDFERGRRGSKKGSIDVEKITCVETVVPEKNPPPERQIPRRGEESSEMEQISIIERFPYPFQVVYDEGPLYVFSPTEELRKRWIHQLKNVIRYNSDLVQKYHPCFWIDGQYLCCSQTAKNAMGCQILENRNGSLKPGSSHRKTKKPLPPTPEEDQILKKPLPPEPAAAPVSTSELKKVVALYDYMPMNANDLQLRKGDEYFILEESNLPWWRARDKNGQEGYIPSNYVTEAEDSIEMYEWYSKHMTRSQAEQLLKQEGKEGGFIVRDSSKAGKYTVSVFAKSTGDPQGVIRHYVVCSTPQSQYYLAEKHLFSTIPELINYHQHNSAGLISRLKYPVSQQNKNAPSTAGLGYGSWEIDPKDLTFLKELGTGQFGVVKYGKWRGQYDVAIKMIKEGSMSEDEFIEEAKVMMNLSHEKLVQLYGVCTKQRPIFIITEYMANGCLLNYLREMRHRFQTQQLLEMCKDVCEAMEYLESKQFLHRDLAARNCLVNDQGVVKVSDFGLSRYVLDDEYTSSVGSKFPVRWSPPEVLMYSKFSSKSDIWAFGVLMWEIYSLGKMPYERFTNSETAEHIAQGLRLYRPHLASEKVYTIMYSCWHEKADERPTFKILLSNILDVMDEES
Sequence of UniProt Q8ND76 (Q8ND76 whole entry, looked up): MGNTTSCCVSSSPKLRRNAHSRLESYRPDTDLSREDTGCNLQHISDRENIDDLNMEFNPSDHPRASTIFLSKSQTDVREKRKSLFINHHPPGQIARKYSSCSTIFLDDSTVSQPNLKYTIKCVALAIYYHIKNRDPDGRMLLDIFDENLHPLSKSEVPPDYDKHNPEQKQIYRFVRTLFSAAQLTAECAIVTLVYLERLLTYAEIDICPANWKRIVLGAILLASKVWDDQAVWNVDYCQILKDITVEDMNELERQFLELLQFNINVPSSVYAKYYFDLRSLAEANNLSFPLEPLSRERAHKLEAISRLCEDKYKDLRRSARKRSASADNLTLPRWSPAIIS
Sequence of UniProt O75143 (O75143 whole entry, looked up): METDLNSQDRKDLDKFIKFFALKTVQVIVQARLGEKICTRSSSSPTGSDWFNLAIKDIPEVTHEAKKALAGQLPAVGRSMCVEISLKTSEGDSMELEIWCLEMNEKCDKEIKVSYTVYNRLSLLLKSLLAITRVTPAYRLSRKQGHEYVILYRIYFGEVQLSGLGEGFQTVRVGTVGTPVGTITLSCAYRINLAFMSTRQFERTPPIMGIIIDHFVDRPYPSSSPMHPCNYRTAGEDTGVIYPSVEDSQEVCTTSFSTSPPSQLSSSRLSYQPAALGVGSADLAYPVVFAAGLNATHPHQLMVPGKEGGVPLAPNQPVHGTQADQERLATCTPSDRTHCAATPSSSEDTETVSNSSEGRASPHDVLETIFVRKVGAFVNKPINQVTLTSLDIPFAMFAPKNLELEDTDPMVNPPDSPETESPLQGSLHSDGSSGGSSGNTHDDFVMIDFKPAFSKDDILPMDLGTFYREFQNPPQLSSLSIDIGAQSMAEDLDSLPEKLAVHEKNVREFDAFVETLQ
Sequence of UniProt Q9NZM4 (Q9NZM4 whole entry, looked up): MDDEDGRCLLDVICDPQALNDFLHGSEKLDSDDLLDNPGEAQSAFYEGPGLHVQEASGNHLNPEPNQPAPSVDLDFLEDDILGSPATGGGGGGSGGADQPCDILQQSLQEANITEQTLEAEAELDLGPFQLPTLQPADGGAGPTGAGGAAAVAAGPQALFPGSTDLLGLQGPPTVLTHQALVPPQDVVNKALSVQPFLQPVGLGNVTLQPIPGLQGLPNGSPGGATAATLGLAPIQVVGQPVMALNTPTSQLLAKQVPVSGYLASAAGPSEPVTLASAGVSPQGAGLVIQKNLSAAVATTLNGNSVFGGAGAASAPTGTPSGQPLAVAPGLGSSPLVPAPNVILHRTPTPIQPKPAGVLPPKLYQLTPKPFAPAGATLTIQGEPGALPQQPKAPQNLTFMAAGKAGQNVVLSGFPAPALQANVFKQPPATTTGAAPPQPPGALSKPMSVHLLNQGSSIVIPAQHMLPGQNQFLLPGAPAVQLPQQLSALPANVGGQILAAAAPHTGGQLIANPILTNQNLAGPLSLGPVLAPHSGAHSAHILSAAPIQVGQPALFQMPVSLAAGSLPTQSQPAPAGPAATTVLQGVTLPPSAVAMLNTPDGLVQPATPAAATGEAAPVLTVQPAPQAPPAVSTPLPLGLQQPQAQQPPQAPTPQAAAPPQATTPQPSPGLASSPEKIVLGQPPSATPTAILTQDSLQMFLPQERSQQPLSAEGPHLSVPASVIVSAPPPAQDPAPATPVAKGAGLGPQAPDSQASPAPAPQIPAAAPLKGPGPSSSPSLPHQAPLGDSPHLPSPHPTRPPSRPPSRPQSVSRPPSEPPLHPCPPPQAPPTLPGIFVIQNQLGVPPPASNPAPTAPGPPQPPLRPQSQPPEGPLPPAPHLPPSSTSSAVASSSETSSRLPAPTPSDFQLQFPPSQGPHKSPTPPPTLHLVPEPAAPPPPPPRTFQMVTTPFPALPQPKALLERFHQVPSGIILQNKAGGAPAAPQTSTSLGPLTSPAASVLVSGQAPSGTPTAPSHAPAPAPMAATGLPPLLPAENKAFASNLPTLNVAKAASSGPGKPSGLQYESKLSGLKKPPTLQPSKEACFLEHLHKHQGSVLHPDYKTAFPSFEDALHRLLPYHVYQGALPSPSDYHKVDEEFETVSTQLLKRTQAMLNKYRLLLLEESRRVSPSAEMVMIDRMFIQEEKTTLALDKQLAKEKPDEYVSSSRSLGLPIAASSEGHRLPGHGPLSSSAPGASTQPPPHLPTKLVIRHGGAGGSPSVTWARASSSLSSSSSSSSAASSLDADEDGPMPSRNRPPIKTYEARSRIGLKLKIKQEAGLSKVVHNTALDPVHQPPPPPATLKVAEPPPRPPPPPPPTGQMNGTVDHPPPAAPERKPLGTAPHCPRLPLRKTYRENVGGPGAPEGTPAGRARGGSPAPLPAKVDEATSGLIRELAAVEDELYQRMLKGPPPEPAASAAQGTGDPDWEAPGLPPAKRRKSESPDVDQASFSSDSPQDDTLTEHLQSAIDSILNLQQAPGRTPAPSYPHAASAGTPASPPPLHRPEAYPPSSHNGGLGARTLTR
Sequence of UniProt Q9UQ88 (Q9UQ88 whole entry, looked up): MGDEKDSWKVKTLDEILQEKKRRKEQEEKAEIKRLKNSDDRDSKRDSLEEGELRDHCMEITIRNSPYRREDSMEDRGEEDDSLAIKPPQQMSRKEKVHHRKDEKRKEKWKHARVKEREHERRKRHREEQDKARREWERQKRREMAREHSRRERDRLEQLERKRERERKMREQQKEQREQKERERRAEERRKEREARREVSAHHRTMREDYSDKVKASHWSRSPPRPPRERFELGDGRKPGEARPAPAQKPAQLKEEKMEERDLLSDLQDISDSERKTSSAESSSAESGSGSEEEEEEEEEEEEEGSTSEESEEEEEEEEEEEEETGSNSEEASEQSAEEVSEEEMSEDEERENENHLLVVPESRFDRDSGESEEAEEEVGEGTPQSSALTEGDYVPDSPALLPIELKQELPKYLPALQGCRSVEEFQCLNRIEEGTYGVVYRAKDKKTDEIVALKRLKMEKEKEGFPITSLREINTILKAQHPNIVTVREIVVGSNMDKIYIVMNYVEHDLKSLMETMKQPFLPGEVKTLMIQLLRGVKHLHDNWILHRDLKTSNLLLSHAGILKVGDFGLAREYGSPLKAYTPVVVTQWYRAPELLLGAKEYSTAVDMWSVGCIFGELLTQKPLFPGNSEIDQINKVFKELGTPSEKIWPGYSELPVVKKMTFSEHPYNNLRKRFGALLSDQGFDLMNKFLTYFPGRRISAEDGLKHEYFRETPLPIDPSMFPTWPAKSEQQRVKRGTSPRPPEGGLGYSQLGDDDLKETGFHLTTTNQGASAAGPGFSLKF

Target	log2 fold change (lapatinib)	log2 fold change (pictilisib)	log2 fold change (crizotinib)	log2 fold change [1]	log2 fold change (duvelisib)	log2 fold change (gandotinib)	log2 fold change (doramapimod)	log2 fold change (bafetinib)	log2 fold change [2]	log2 fold change (nilotinib)	log2 fold change [3]	log2 fold change (dasatinib)	log2 fold change [4]	log2 fold change [5]	log2 fold change (quisinostat)	log2 fold change (tipifarnib)	log2 fold change [6]	log2 fold change [7]	log2 fold change [8]	log2 fold change (tozasertib)
CDK8 (UniProt P49336)	-0.035	-0.033	-0.032	0.129	-0.075	-0.065	0.322	-0.043	0.119	-0.025	-0.037	-0.054	0.119	-0.032	-0.05	-0.209	0.018	-0.006	-0.033	
CEP295 isoform 3 (UniProt Q9C0D2)	-0.038	0.057	0.004	-0.365 (active)		0.058	0.059	0.031	0.072	0.016	0.046		0.006		0.017	0.062	-0.038	0.14	0.046	0.111
CCPG1 isoform 5 (UniProt Q9ULG6)	0.114	-0.038	0.006	-0.036	0.006	-0.089	0.036	0.035	0.108	0.067	0.017	0.013	0.087	0.004	-0.021	-0.033	0.029	0	-0.073	-0.021
ATXN2 (UniProt F8WB05)	0.06	0.005	-0.023	0.087	-0.065	-0.028	-0.12	0.045	0.001			0.035		-0.058	-0.208		-0.025	0.025	-0.394	0.043
ATF7IP2 (UniProt Q5U623)	-0.03	0.05	-0.215	0.05		0.027	0.073	-0.023	-0.155	-0.003	0.008		-0.089		-0.336 (active)	-0.064	0.001	0.036	-0.127	
C16orf70 (UniProt Q9BSU1)	-0.002	-0.076	0.058		-0.013		0.116	-0.045				0.042		-0.091	0.036		-0.005	-0.001	0.009	0.018
BICRA (UniProt Q9NZM4)	-0.099	0.052	-0.059	-0.027	0.105	0.171	0.014	0.078	0.133			0.088		-0.1	0.037		-0.004	0.054	-0.382	
BTK isoform 2 (UniProt Q06187)	-0.015	-0.041		-0.148	0.018	0.101	0.031	-0.043	0.178	0.016	-0.002		0.015	-0.005	-0.05	-0.021	0.294 (active)	0.032	-0.049	-0.012
C3orf33 (UniProt Q6P1S2)	0.09	0.059	-0.051	-0.541	0.101	0.14	-0.025	-0.046	0.263	-0.105	-0.15	-0.013	0.009	-0.072	-0.14	0.007	0.274	0.094	0.123	
CDK11A (UniProt Q9UQ88)	0.104	-0.02	0.092	0.049	-0.003	0.122	-0.072	-0.033	-0.093	-0.007	0.053	-0.016	0.085	-0.001	-0.031	-0.029	0.035	-0.029	-0.034	
CCNY (UniProt Q8ND76)	-0.061	-0.044	-0.035	-0.094	-0.057	0.081	0.033	-0.073	0.054	0.017	0.016	-0.021	0.05	0.065	-0.216	0.057	0.077	-0.022	0.025	0.056
ATG13 isoform 2 (UniProt O75143)	0.018	0.014	-0.022	-0.271 (active)	0.016	0.172	0.049	-0.123	0.137	-0.034	0.036	0.002	0.028	-0.069	-0.052	-0.018	0.059	0	-0.014	0.05
C18orf25 isoform 2 (UniProt Q96B23)	-0.001	-0.235		-0.017	0.017	0.061		-0.025	-0.021	-0.026	-0.115	-0.025	-0.291	-0.056		0.076		0.01	-0.071	0.001
CASP7 isoform 3 (UniProt P55210)	-0.055	0.037	-0.07		0.009		0.029	-0.054		-0.042	0.01	-0.091	0.05	0.226	-0.016	0.049	0.022	0.106	0.063	0.049
BTRC (UniProt Q9Y297)	0.01	-0.008		0.018		0.073		-0.027	0.065	0.006	0.02		-0.003			0.02		0.059	0.031	-0.01
CDK2 (UniProt P24941)	-0.026	0.028	0		-0.026	0.403 (active)	0.004	0.042	-0.001	-0.01		0.018		0.01	-0.077	0.011	0.005	0.067	-0.012	0.008
CARD9 (UniProt Q9H257)	-0.048	-0.035	-0.053	-0.016	-0.009	-0.032	0.032	-0.145	0.03	0.047	-0.037	-0.017	0.028	0	-0.032	-0.035	0.005	0.034	-0.007	0.022
CAPNS1 (UniProt U3KPR7)	-0.052	-0.083						-0.194		-0.166	-0.416		0.226			0.161		-0.214		
ATE1 isoform 2 (UniProt O95260)	0.021	-0.058	0.024	-0.089	-0.051	0.076	-0.071	-0.093	0.029	-0.099	-0.006	0.069	-0.032	0.017	-0.014	0.025	0.034	-0.002	0.014	-0.003
